Reference: PubChem BioAssay (EPA / NIEHS)
Activity calls are given as the source filed them. How the source made its calls: active means hit-call score of the fitted dose curve at least 0.9, where 1 is the maximum; inactive means score below 0.9.

What was measured:
[1] = read-out: Interleukin-8 (IL8), CXCL8 (gene 3576); test: BSK_CASM3C_IL8: BioMAP Diversity Plus: CASM3C Assay for Interleukin-8 (IL8) Biomarker Activity (AID 2283042); details: primary human coronary artery smooth muscle cells; actives raise or lower the signal;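 further: IL-8 protein level quantified by ELISA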
[2] = read-out: Human Leukocyte Antigen - DR isotype (HLADR), HLA-DRA (gene 3122); test: BSK_CASM3C_HLADR: BioMAP Diversity Plus: CASM3C Assay for Human Leukocyte Antigen - DR isotype (HLADR) Biomarker Activity (AID 2283043); details: primary human coronary artery smooth muscle cells; actives raise or lower the signal;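 further: cell-surface HLA-DR protein level quantified by ELISA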
[3] = read-out: Macrophage colony-stimulating factor (MCSF), CSF1 (gene 1435); test: BSK_CASM3C_MCSF: BioMAP Diversity Plus: CASM3C Assay for Macrophage colony-stimulating factor (MCSF) Biomarker Activity (AID 2283044); details: primary human coronary artery smooth muscle cells; actives raise or lower the signal;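 further: M-CSF protein amount quantified by ELISA after 24 h exposure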
[4] = read-out: Low-density lipoprotein receptor (LDLR), LDLR (gene 3949); test: BSK_CASM3C_LDLR: BioMAP Diversity Plus: CASM3C Assay for Low-density lipoprotein receptor (LDLR) Biomarker Activity (AID 2283045); details: primary human coronary artery smooth muscle cells; actives raise or lower the signal;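 further: LDLR protein level on the cell surface quantified by ELISA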
[5] = read-out: Monocyte Chemoattractant Protein-1 (MCP1), CCL2 (gene 6347); test: BSK_CASM3C_MCP1: BioMAP Diversity Plus: CASM3C Assay for Monocyte Chemoattractant Protein-1 (MCP1) Biomarker Activity (AID 2283046); details: primary human coronary artery smooth muscle cells; actives raise or lower the signal;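 further: MCP-1 level quantified by ELISA 24 h after dosing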
[6] = BSK_CASM3C_Proliferation: Cell Proliferation Assessment in the BioMAP Diversity Plus: CASM3C Assay (AID 2283047); details: primary human coronary artery smooth muscle cells;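 further: sulforhodamine B total protein stain as relative cell number at 560 nm; sub-confluent cells exposed 48 h before staining; fitted both ways against DMSO so gain or loss of cell number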
[7] = read-out: Monokine induced gamma interferon (MIG), CXCL9 (gene 4283); test: BSK_CASM3C_MIG: BioMAP Diversity Plus: CASM3C Assay for Monokine induced gamma interferon (MIG) Biomarker Activity (AID 2283048); details: primary human coronary artery smooth muscle cells; actives raise or lower the signal;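 further: MIG protein level measured by ELISA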
[8] = read-out: serum amyloid A (SAA), SAA1 (gene 6288); test: BSK_CASM3C_SAA: BioMAP Diversity Plus: CASM3C Assay for serum amyloid A (SAA) Biomarker Activity (AID 2283049); details: primary human coronary artery smooth muscle cells; actives raise or lower the signal;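 further: SAA protein level quantified by ELISA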
[9] = BSK_CASM3C_SRB: Viability Assessment in the BioMAP Diversity Plus: CASM3C Assay (AID 2283050); details: primary human coronary artery smooth muscle cells;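 further: total protein by SRB staining as cytotoxicity measure in parallel cultures; cells exposed to compound for 24 h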
[10] = read-out: Thrombomodulin, THBD (gene 7056); test: BSK_CASM3C_Thrombomodulin: BioMAP Diversity Plus: CASM3C Assay for Thrombomodulin Biomarker Activity (AID 2283051); details: primary human coronary artery smooth muscle cells; actives raise or lower the signal;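 further: thrombomodulin protein level measured by ELISA 24 h after dosing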
[11] = read-out: Tissue Factor, F3 (gene 2152); test: BSK_CASM3C_TissueFactor: BioMAP Diversity Plus: CASM3C Assay for Tissue Factor Biomarker Activity (AID 2283052); details: primary human coronary artery smooth muscle cells; actives raise or lower the signal;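 further: cell surface tissue factor protein level read by ELISA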
[12] = read-out: Urokinase-type plasminogen activator receptor (uPAR), PLAUR (gene 5329); test: BSK_CASM3C_uPAR: BioMAP Diversity Plus: CASM3C Assay for Urokinase-type plasminogen activator receptor (uPAR) Biomarker Activity (AID 2283054); details: primary human coronary artery smooth muscle cells; actives raise or lower the signal;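 further: cell-surface uPAR protein level quantified by ELISA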
[13] = read-out: Vascular cell adhesion molecule 1 (VCAM1), VCAM1 (gene 7412); test: BSK_CASM3C_VCAM1: BioMAP Diversity Plus: CASM3C Assay for Vascular cell adhesion molecule 1 (VCAM1) Biomarker Activity (AID 2283055); details: primary human coronary artery smooth muscle cells; actives raise or lower the signal;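 further: VCAM-1 protein level quantified by ELISA on the cells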
[14] = read-out: Collagen III, COL3A1 (gene 1281); test: BSK_hDFCGF_CollagenIII: BioMAP Diversity Plus: hDFCGF Assay for Collagen III Biomarker Activity (AID 2283056); details: primary human foreskin fibroblasts; actives raise or lower the signal
Summary of the method: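 ELISA read-out of collagen III from human skin fibroblast cultures sampled 24 h post-dosing. Values were derived by bidirectional fitting relative to the DMSO vehicle control.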

[15] = read-out: Epidermal growth factor receptor (EGFR), EGFR (gene 1956); test: BSK_hDFCGF_EGFR: BioMAP Diversity Plus: hDFCGF Assay for Epidermal growth factor receptor (EGFR) Biomarker Activity (AID 2283057); details: primary human foreskin fibroblasts; actives raise or lower the signal
Summary of the method: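 Cell-based multiplexed assay in primary human foreskin fibroblasts. EGFR is read by ELISA 24 h after treatment and compared with DMSO controls.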

[16] = read-out: Interleukin-8 (IL8), CXCL8 (gene 3576); test: BSK_hDFCGF_IL8: BioMAP Diversity Plus: hDFCGF Assay for Interleukin-8 (IL8) Biomarker Activity (AID 2283058); details: primary human foreskin fibroblasts; actives raise or lower the signal
Summary of the method: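 Cells used are human skin primary fibroblasts. Chemical is added, cultures run 24 h, then IL-8 is quantified by ELISA, and gain or loss versus DMSO control is fitted in both directions.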

[17] = BSK_hDFCGF_Proliferation: Cell Proliferation Assessment in the BioMAP Diversity Plus: hDFCGF Assay (AID 2283059); details: primary human foreskin fibroblasts;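 further: curves fitted for both rise and fall of signal versus DMSO baseline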
Summary of the method: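 This proliferation readout used SRB total-protein staining of human foreskin fibroblasts […], normalized to DMSO with bidirectional curve fitting.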

[18] = read-out: Macrophage colony-stimulating factor (MCSF), CSF1 (gene 1435); test: BSK_hDFCGF_MCSF: BioMAP Diversity Plus: hDFCGF Assay for Macrophage colony-stimulating factor (MCSF) Biomarker Activity (AID 2283060); details: primary human foreskin fibroblasts; actives raise or lower the signal
Summary of the method: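 Primary human foreskin fibroblasts dosed with chemical; 24 h later, M-CSF quantified by ELISA; curves fitted in both directions vs DMSO negative control.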

[19] = read-out: Interferon-gamma inducible Protein 10 (IP10), CXCL10 (gene 3627); test: BSK_hDFCGF_IP10: BioMAP Diversity Plus: hDFCGF Assay for Interferon-gamma inducible Protein 10 (IP10) Biomarker Activity (AID 2283053); details: primary human foreskin fibroblasts; actives raise or lower the signal
Summary of the method: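 Chemical-treated human skin fibroblasts (primary) were sampled at 24 h for IP-10 by ELISA. Both increases and decreases relative to DMSO were scored.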

[20] = BSK_hDFCGF_SRB: Viability Assessment in the BioMAP Diversity Plus: hDFCGF Assay (AID 2283061); details: primary human foreskin fibroblasts;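 further: cells exposed to compound for 24 h before the read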
Summary of the method: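 Readout is SRB absorbance at 560 nm, reflecting total protein in parallel cultures of human foreskin fibroblasts harvested 24 h after chemical dosing. Activity was fitted bidirectionally relative to DMSO.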

Measured: AC50

CCCCc1ccc2c(n1)[C@@H](c1ccc(OC)cc1C[C@H](C)C(=O)O)[C@H](C(=O)O)[C@H]2c1ccc2c(c1)OCO2
inactive: [1] | [2] | [3] | [4] | [5] | [6] | [7] | [8] | [9] | [10] | [11] | [12] | [13] | [14] | [15] | [16] | [17] | [18]

Nc1nc(N)c2nc(CNc3ccc(C(=O)N[C@@H](CCC(=O)O)C(=O)O)cc3)cnc2n1
inactive: [1] | [2] | [3] | [4] | [5] | [6] | [7] | [8] | [9] | [10] | [11] | [19] | [12] | [13] | [14] | [15] | [16] | [17] | [18] | [20]

CCOC(=O)CCC(=O)OCC
inactive: [1] | [2] | [3] | [4] | [5] | [6] | [7] | [8] | [9] | [10] | [11] | [12] | [13] | [14] | [15] | [16] | [17] | [18] | [20]

O=C(OCCCCCOC(=O)c1ccccc1)c1ccccc1
inactive: [1] | [2] | [3] | [4] | [5] | [6] | [7] | [8] | [9] | [10] | [11] | [12] | [13] | [14] | [15] | [16] | [17] | [18] | [20]

CCCCCCOCCO
inactive: [1] | [2] | [3] | [4] | [5] | [6] | [7] | [8] | [9] | [10] | [11] | [12] | [13] | [14] | [15] | [16] | [17] | [18]

NCC1(Cc2noc(=O)[nH]2)CCCCC1
inactive: [1] | [2] | [3] | [4] | [5] | [6] | [7] | [8] | [9] | [10] | [11] | [12] | [13] | [14] | [15] | [16] | [17] | [18] | [20]

Cc1cccc(C)c1O
inactive: [1] | [2] | [3] | [4] | [5] | [6] | [7] | [8] | [9] | [10] | [11] | [12] | [13] | [14] | [15] | [16] | [17] | [18] | [20]

CCCCCCCCCCO
inactive: [1] | [2] | [3] | [4] | [5] | [6] | [7] | [8] | [9] | [10] | [11] | [12] | [13] | [14] | [15] | [16] | [17] | [18] | [20]

Cc1ccc(Cl)cc1
active: [17] 0.148 µM
inactive: [1] | [2] | [3] | [4] | [5] | [6] | [7] | [8] | [9] | [10] | [11] | [12] | [13] | [14] | [15] | [16] | [18] | [20]

CC1(C)CC(N=C=O)CC(C)(CN=C=O)C1 (stereo unspecified)
active: [4] 6.43 µM
inactive: [1] | [2] | [3] | [5] | [6] | [7] | [8] | [9] | [10] | [11] | [12] | [13] | [14] | [15] | [16] | [17] | [18] | [20]

Nc1ccc2c(c1)C(=O)c1ccccc1C2=O
active: [6] 14.3 µM | [12] 20 µM | [17] 4.98 µM
inactive: [1] | [2] | [3] | [4] | [7] | [8] | [9] | [10] | [11] | [13] | [14] | [15] | [16] | [18] | [20]

CCCCCCCCCCCCCCCCCC(=O)O
inactive: [1] | [2] | [3] | [4] | [5] | [7] | [8] | [10] | [11] | [12] | [13] | [14] | [15] | [16] | [17] | [18]
active: [6] 8.81 µM

CC(CO)OC(C)CO (stereo unspecified) (tested in a mixture with another compound)
inactive: [1] | [2] | [3] | [4] | [5] | [6] | [7] | [8] | [9] | [10] | [11] | [12] | [13] | [14] | [15] | [16] | [17] | [18] | [20]

Cc1ccc(C(C)C)c(O)c1
inactive: [1] | [2] | [3] | [4] | [5] | [6] | [7] | [9] | [10] | [11] | [19] | [12] | [13] | [14] | [15] | [16] | [17] | [18] | [20]

CCCCCCCC=O
inactive: [1] | [2] | [3] | [4] | [5] | [6] | [7] | [8] | [9] | [10] | [11] | [12] | [13] | [14] | [15] | [16] | [17] | [18] | [20]
